# PubChem BioAssay (NCATS)
# Inconclusive results are not listed. Values without a mark were called inactive. Active and inactive are the calls of the source. Calls come from the whole dose curve; as a rule, active = well fitted inhibition curve with a large enough effect; inconclusive = small, poorly fitted or top-dose-only effect; inactive = flat fitted curve, though single readings scatter.
# Biological target: Dual specificity protein kinase CLK4 (Homo sapiens) (UniProt Q9HAZ1)
# Assay: qHTS Assay for Inhibitors of CDC-like Kinase 4 (ADP-FP Assay) (AID 1795); note: nearly all actives have a fitted effect of over 60% in size;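 for activity change, negative = inhibition: recombinant human CLK4 phosphorylating RS repeat peptide at 1 µM ATP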
# Settings: Transcreener ADP fluorescence polarization; series mostly up to 50 µM; activity change, negative = inhibition: at the top concentration
# How it was run: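 FP readout: Orange Transcreener ADP2 tracer (4 nM) plus ADP antibody, read after 30 min at room temperature. Kinase step: 6.25 nM Clk4, 100 uM RS peptide, 1 uM ATP, pH 7.5, 1 h.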
# % is set by controls: 0 for no effect and ±100 for the full control effect; potency is the fitted concentration of half-maximal effect.
# Dual specificity protein kinase CLK4 (Homo sapiens), sequence (Q9HAZ1 whole entry, looked up): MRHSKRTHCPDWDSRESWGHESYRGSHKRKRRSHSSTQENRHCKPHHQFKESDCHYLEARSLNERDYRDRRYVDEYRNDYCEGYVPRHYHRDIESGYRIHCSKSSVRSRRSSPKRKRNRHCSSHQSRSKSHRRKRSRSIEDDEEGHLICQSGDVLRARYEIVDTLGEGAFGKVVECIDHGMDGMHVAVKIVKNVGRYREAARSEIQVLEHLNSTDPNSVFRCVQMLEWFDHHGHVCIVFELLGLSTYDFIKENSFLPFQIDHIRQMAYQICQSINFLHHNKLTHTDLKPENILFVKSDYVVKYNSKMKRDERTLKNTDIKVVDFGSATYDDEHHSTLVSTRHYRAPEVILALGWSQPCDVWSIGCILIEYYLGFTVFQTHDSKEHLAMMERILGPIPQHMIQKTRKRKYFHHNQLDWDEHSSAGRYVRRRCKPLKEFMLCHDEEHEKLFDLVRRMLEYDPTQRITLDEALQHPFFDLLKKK
SMILES,"activity change, negative = inhibition",Potency
Cc1ccccc1-c1nccc(NCc2cccs2)n1,5.34%,–
CN1CCN(c2ncc3nc(-c4ccc(F)cc4)c(=O)n(Cc4cccs4)c3n2)CC1,12.7%,–
COc1ccc(-c2nc3cnc(N4CCN(C)CC4)nc3n(Cc3cccs3)c2=O)cc1,8.35%,–
FC(F)(F)c1ccccc1-c1nc(NCCN2CCOCC2)c2ccccc2n1,3.11%,–
COc1ccc(-c2nc3cnc(Oc4cccc(Cl)c4)nc3n(C3CC3)c2=O)cc1,6.2%,–
N#CCCn1c(=O)c(-c2ccc(F)cc2)nc2cnc(N3CCOCC3)nc21,9.19%,–
Cn1c(=O)c(-c2cccs2)nc2cnc(N3CCNCC3)nc21,4.07%,–
CS(=O)(=O)Nc1cccc(-c2ccc3ncnc(NC4CC4)c3c2)c1,–,4.47 µM (active)
CN1CCN(c2ncc3nc(CCc4ccccc4)c(=O)n(C4CC4)c3n2)CC1,4.47%,–
COCCn1c(=O)cnc2cnc(Nc3ccccc3)nc21,–,2.82 µM (active)
Cc1ccccc1-c1ccc2ncnc(NC3CC3)c2c1,–,12.6 µM (active)
c1cncc(CNc2ncncc2-c2cccnc2)c1,7.5%,–
Clc1ccccc1-c1nccc(NCc2cccs2)n1,-2.47%,–
O=c1c(-c2ccc(F)cc2)nc2cnc(Oc3ccccc3)nc2n1Cc1cccs1,2.53%,–
FC(F)(F)c1ccccc1-c1nc(NCc2cccs2)c2ccccc2n1,-6.2%,–
COc1ccc(Oc2ncc3nc(-c4cn(C)c5ccccc45)c(=O)n(C4CC4)c3n2)cc1,9.26%,–
COc1ccc(-n2c(=O)c(-c3ccc(F)cc3)nc3cnc(N4CCOCC4)nc32)cc1,4.86%,–
CC(=O)NCCNc1ncnc2ccc(-c3ccoc3)cc12,–,0.355 µM (active)
COCCNc1ncnc2ccc(-c3cccc(NS(C)(=O)=O)c3)cc12,–,11.2 µM (active)
c1csc(CNc2ncnc3ccc(-c4ccoc4)cc23)c1,–,0.0501 µM (active)

SMILES,"activity change, negative = inhibition",Potency
Cc1ccccc1-c1cc(N2CCN(C)CC2)ncn1,4.86%,–
c1nc(NC2CCNCC2)c2cc(-c3ccoc3)ccc2n1,–,0.631 µM (active)
COc1ncc2nc(-c3ccc(F)cc3)c(=O)n(C)c2n1,10.3%,–
COCCn1c(=O)c(-c2ccc(Cl)cc2)nc2cnc(Nc3ccccc3)nc21,9.57%,–
CN1CCN(c2ncc3nc(-c4ccc(Cl)cc4)c(=O)n(-c4ccccc4)c3n2)CC1,12.4%,–
CN1CCN(c2ccnc(-c3ccoc3)n2)CC1,10%,–
COc1cccc(Cn2c(=O)c(-c3cccs3)nc3cnc(N(C)C)nc32)c1,6.2%,–
Cc1nc2cnc(OCc3ccccc3)nc2n(C)c1=O,8.85%,–
COc1ccccc1CCn1c(=O)c(-c2cccc(F)c2)nc2cncnc21,1.61%,–
CN(C)c1ncnc2ccc(-c3ccoc3)cc12,–,0.178 µM (active)
COc1cccc(Nc2ncc3nc(CCc4ccccc4)c(=O)n(C)c3n2)c1,-0.0766%,–
COCCNc1ncnc2ccc(-c3ccccc3C)cc12,–,11.2 µM (active)
COc1ccc(-c2nc3cnc(Oc4ccccc4)nc3n(CCC#N)c2=O)cc1,0.23%,–
COc1cccc(Nc2ncc3nc(-c4ccc(Cl)cc4)c(=O)n(C4CC4)c3n2)c1,6.51%,–
CCNc1ncc2nc(-c3cn(C)c4ccccc34)c(=O)n(C)c2n1,9.26%,–
CN1CCN(c2ncc3nc(-c4cccc(C#N)c4)c(=O)n(Cc4ccc(F)cc4)c3n2)CC1,8.05%,–
COc1ccc(Oc2ncc3nc(-c4ccc(OC)cc4)c(=O)n(C)c3n2)cc1,11%,–
Cc1nc2cnc(N3CCOCC3)nc2n(C[C@H]2CCCO2)c1=O,1.59%,–
COc1cccc(Cn2c(=O)c(-c3ccc(F)cc3)nc3cnc(OC)nc32)c1,6.36%,–

# Biological target: Ubiquitin carboxyl-terminal hydrolase 1 (Homo sapiens) (UniProt O94782)
# Assay: Inhibitors of USP1/UAF1: Pilot qHTS (AID 504865); note: nearly all actives have a fitted effect of over 35% in size;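 for activity change, negative = inhibition: rhodamine fluorescence freed from ubiquitin-rhodamine substrate followed over time; top concentration of the series differs between compounds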
# Settings: purified USP1/UAF1, Ub-rhodamine cleavage fluorescence; series mostly up to 54.9 µM; activity change, negative = inhibition: at the top concentration
# How it was run: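 1nM USP1/UAF1 + cpd, 15 min RT; start w/ Ub-Rho 150nM final; kinetic FL 480/540 nm, 6 reads q60 s. Buffer 50mM HEPES pH 7.8, 0.5mM EDTA, 1mM TCEP, 0.01% Tween-20, 0.1 mg/ml BSA.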
# Ubiquitin carboxyl-terminal hydrolase 1 (Homo sapiens), sequence (O94782 whole entry, looked up): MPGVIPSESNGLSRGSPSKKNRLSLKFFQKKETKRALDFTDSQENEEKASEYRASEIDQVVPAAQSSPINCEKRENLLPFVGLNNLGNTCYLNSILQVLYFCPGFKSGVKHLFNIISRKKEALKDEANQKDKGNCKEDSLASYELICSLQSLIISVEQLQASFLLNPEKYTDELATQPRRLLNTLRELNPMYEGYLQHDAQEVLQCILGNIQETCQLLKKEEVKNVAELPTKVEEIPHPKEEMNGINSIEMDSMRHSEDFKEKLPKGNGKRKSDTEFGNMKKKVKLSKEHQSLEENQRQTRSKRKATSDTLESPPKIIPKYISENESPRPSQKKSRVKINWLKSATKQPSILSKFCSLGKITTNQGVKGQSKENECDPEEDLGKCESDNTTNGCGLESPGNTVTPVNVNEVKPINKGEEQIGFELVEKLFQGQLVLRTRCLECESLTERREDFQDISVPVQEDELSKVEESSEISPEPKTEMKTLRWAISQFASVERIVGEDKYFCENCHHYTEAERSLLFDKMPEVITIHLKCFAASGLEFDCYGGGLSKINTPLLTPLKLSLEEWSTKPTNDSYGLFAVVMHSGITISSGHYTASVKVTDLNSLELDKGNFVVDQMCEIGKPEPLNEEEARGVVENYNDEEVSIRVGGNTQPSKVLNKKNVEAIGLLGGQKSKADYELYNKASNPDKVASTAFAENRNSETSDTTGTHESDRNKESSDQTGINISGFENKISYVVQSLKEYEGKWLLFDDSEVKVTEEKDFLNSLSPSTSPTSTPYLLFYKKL
SMILES,Potency,"activity change, negative = inhibition"
Cc1ccccc1-c1nccc(NCc2cccs2)n1,25.1 µM (active),–
CN1CCN(c2ncc3nc(-c4ccc(F)cc4)c(=O)n(Cc4cccs4)c3n2)CC1,–,-10.2%
COc1ccc(-c2nc3cnc(N4CCN(C)CC4)nc3n(Cc3cccs3)c2=O)cc1,–,-13%
FC(F)(F)c1ccccc1-c1nc(NCCN2CCOCC2)c2ccccc2n1,–,-21%
COc1ccc(-c2nc3cnc(Oc4cccc(Cl)c4)nc3n(C3CC3)c2=O)cc1,–,-7.49%
N#CCCn1c(=O)c(-c2ccc(F)cc2)nc2cnc(N3CCOCC3)nc21,–,-8.65%
Cn1c(=O)c(-c2cccs2)nc2cnc(N3CCNCC3)nc21,–,-14.5%
CS(=O)(=O)Nc1cccc(-c2ccc3ncnc(NC4CC4)c3c2)c1,–,-11.4%
COCCn1c(=O)cnc2cnc(Nc3ccccc3)nc21,–,-8.71%
Cc1ccccc1-c1ccc2ncnc(NC3CC3)c2c1,–,-18.4%
c1cncc(CNc2ncncc2-c2cccnc2)c1,–,-6.94%
O=c1c(-c2ccc(F)cc2)nc2cnc(Oc3ccccc3)nc2n1Cc1cccs1,3.16 µM (active),–
FC(F)(F)c1ccccc1-c1nc(NCc2cccs2)c2ccccc2n1,7.94 µM (active),–
COc1ccc(Oc2ncc3nc(-c4cn(C)c5ccccc45)c(=O)n(C4CC4)c3n2)cc1,–,-8.68%
COc1ccc(-n2c(=O)c(-c3ccc(F)cc3)nc3cnc(N4CCOCC4)nc32)cc1,–,-8.09%
CC(=O)NCCNc1ncnc2ccc(-c3ccoc3)cc12,–,-5.81%
COCCNc1ncnc2ccc(-c3cccc(NS(C)(=O)=O)c3)cc12,–,-13.4%
c1csc(CNc2ncnc3ccc(-c4ccoc4)cc23)c1,–,-26%
Cc1ccccc1-c1cc(N2CCN(C)CC2)ncn1,–,-6.12%

SMILES,Potency,"activity change, negative = inhibition"
c1nc(NC2CCNCC2)c2cc(-c3ccoc3)ccc2n1,–,-15.5%
COc1ncc2nc(-c3ccc(F)cc3)c(=O)n(C)c2n1,–,-8.68%
COCCn1c(=O)c(-c2ccc(Cl)cc2)nc2cnc(Nc3ccccc3)nc21,–,-6.56%
CN1CCN(c2ncc3nc(-c4ccc(Cl)cc4)c(=O)n(-c4ccccc4)c3n2)CC1,–,-5.5%
CN1CCN(c2ccnc(-c3ccoc3)n2)CC1,–,-15.4%
COc1cccc(Cn2c(=O)c(-c3cccs3)nc3cnc(N(C)C)nc32)c1,–,-8.13%
Cc1nc2cnc(OCc3ccccc3)nc2n(C)c1=O,–,-6.22%
COc1ccccc1CCn1c(=O)c(-c2cccc(F)c2)nc2cncnc21,–,-20.5%
CN(C)c1ncnc2ccc(-c3ccoc3)cc12,–,-15.3%
COc1cccc(Nc2ncc3nc(CCc4ccccc4)c(=O)n(C)c3n2)c1,–,-9.36%
COCCNc1ncnc2ccc(-c3ccccc3C)cc12,–,-20.2%
COc1ccc(-c2nc3cnc(Oc4ccccc4)nc3n(CCC#N)c2=O)cc1,–,-15%
COc1cccc(Nc2ncc3nc(-c4ccc(Cl)cc4)c(=O)n(C4CC4)c3n2)c1,–,-7.75%
CCNc1ncc2nc(-c3cn(C)c4ccccc34)c(=O)n(C)c2n1,–,-3.99%
CN1CCN(c2ncc3nc(-c4cccc(C#N)c4)c(=O)n(Cc4ccc(F)cc4)c3n2)CC1,–,-18.3%
COc1ccc(Oc2ncc3nc(-c4ccc(OC)cc4)c(=O)n(C)c3n2)cc1,–,-3.85%
Cc1nc2cnc(N3CCOCC3)nc2n(C[C@H]2CCCO2)c1=O,–,-12.1%
COc1cccc(Cn2c(=O)c(-c3ccc(F)cc3)nc3cnc(OC)nc32)c1,–,-11.3%
